GLS inhibitor – inhibitors of human glutaminase (GLS); O94925; GLS enzymatic activity, qHTS titration; Potency, µM (series often up to 45.5 µM), inactives show at the top dose activity change, negative = inhibition, most hits filed as inhibitors; hit rate 0.21% among 410,000; also: % is scaled to controls: 0 for no effect and ±100 for the full control effect
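Two-point fluorescence kinetic (t0, 30 min RT) for hKGA; glutamate detected via glutamate oxidase–HRP–Amplex Red. Substrate: 1 mM L-glutamine solution; buffer 45 mM KH2PO4, pH 8.2.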
HP1b chromo inh – HP1-beta chromodomain-methylated histone interaction inhibition; P83916; AlphaScreen HP1-beta / biotin-H3K9me3 peptide binding; hit rate 0.56% among 390,000; Potency, µM (series often up to 114 µM), for inactives: top-dose activity change, negative = inhibition, most hits filed as inhibitors; also: nearly all actives have a fitted effect of over 70% in size
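AlphaScreen: HP1-beta (50 nM) preformed 30 min with biotin-H3(1-18)K9me3 peptide (50 nM) in PBS pH 7.4, 0.01% Tween-20. Compound added for 30 min at RT, then streptavidin donor/nickel chelate acceptor beads (10 ug/mL) for 30 min.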
G9a block – blocks human histone lysine methyltransferase G9a | G9a H3K9 monomethylation, AlphaScreen, 2 h | Potency, µM (titrated, usually from 102 µM), inactives show top-dose activity, negative = inhibition, most hits filed as inhibitors | hit rate 8.8% among 350,000 | AID 504332; also: % is scaled to controls: 0 for no effect and ±100 for the full control effect; nearly all actives have a fitted effect of over 75% in size
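G9a (20 nM) was preincubated 15 min with compound, then reacted 2 h at room temperature with 500 nM biotin-H3K9 peptide and 20 µM SAM. Monomethyl-H3K9 detected by AlphaScreen using anti-H3K9me1 antibody.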
BAZ2B inh – blocks human BAZ2B; Potency, µM (highest dose often 114 µM), for the others: top-dose activity change, negative = inhibition, most hits filed as inhibitors; AlphaScreen BAZ2B-H3K14Ac peptide displacement; hit rate 4.4% among 360,000; also: % is scaled to controls: 0 for no effect and ±100 for the full control effect; nearly all actives have a fitted effect of over 60% in size
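Protein-peptide AlphaScreen: BAZ2B 50 nM, b-H3K14Ac 50 nM, 1x PBS pH 7.4 + 0.01% Tween-20. Preincubation 30 min RT; cpd 30 min RT (top 110 uM); beads 20 min RT, light-protected.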
JMJD2A Tudor – blocks the human JMJD2A Tudor domain; O75164; Potency, µM (titrated, usually from 114 µM), for the others: top-dose activity change, negative = inhibition, actives largely listed as inhibitors; AID 504339; hit rate 4.4% among 390,000; AlphaScreen JMJD2A-Tudor / H3K4me3 peptide binding; also: % is scaled to controls: 0 for no effect and ±100 for the full control effect; nearly all actives have a fitted effect of over 50% in size
Starred values were filed as active, the others as inactive; ? = inconclusive; · = no result shown; [ ] = remark or other dose. Most compounds without a hit are left out; they make up all but 10% or so of the library. Calls follow the shape of the dose curve; as a rule, active = well fitted curve in the direction sought with a large enough effect; inconclusive = small, poorly fitted or top-dose-only effect, or another doubt; inactive = no such curve, though single readings can be large; an effect the other way counts as inactive or inconclusive. Potency is read from the fitted curve at half-maximal effect.

SMILES	GLS inhibitor	HP1b chromo inh	G9a block	BAZ2B inh	JMJD2A Tudor
COc1ccc(N2CCN(C(=O)c3cn(CC(C)C)c(=O)c4c3c3ccccc3n4C)CC2)cc1	24%	?	?	25µM*	35µM*
Cc1ccc(NC(=O)[C@H](NC(=O)[C@@H]2Cc3ccccc3CN2)c2ccccc2)c(C)c1	-6%	43%	·	-20%	-4%
CCC(C)c1ccccc1NC(=O)CN(C)CCOc1ccc(Cl)cc1 (configuration not stated)	2%	106%	4%	20%	44%
Cc1ccccc1N=C1NC(=O)/C(=C/c2cccn2-c2cccc(C(=O)O)c2)S1	4%	?	28µM*	40µM*	50µM*
Cc1cc2nc(C)c(=O)n(C)c2cc1C	?	10%	7%[59 µM]	4%	35µM*
Cc1ccc(NC(=S)N/N=C/c2ccc(Cl)c([N+](=O)[O-])c2)cc1	9%	28%	27%[59 µM]	7%	-17%
O=C(Nc1n[nH]c(=S)s1)c1ccco1	-13%	?	1.4µM*	?	3.5µM*
CC1=NN(C(N)=S)C(=O)C1N=Nc1ccccc1 (configuration not stated)	3%	26%	2%	2%	-19%
COc1ccc(NC(=O)CSc2sc3c(O)cc(=O)[nH]c3c2C#N)c(OC)c1	3%	?	79µM*	79µM*	?
COc1ccc(NC2CCCN(C(=O)CCc3ccccc3F)C2)cc1 (configuration not stated)	-6%	6%	50µM*	-36%[57.1 µM]	?
COc1cc(C(=O)NCc2nnc(SCC(=O)c3ccccc3)o2)cc(OC)c1OC	24%	28%	40µM*	-10%	12%
O=C(NCCCl)C1Cc2c(ccc3ccccc23)O1 (configuration not stated)	-8%	36%	40µM*	-28%	-6%
Oc1c(Br)cc(/C=N/n2c(-c3ccccc3)n[nH]c2=S)cc1Br	-48%	5%	1.3µM*	?	3.2µM*
CC1C(=O)N2CCCc3cc(S(=O)(=O)N4CCCCC4)cc1c32 (configuration not stated)	0%	20%	-28%	10%	4%
O=S(=O)(Nc1ccn(-c2ccccc2)n1)c1ccc(Br)cc1	15%	21%	14µM*	-13%	-11%
O=c1[nH]c2ccc(Cl)cc2c(-c2ccccc2)c1CN1CCOCC1	-10%	2%	35µM*	-9%	?
COC(=O)C(CC(=O)c1ccc(Br)cc1)n1ccnc1 (configuration not stated)	·	·	?	50µM*	·
N#Cc1cc([N+](=O)[O-])c2sc(C(N)=O)[n+]([O-])c2c1	·	·	28µM*	·	·
Cc1cccn2c(CNCC3(c4ccccc4)CCCC3)c(C(=O)N3CCOCC3)nc12	2%	-21%	·	-1%	-11%
CCOc1ccc(C(=S)N2CCCC2)cc1	-3%	17%	25%[2.33 µM]	3%	-5%
COc1cc(NC(c2ccccc2)c2ccccc2)cc(OC)c1OC	-13%	-7%	40µM*	45µM*	-22%
COc1cccc(-c2nc(N3CCN(C)CC3)c3ccccc3n2)c1O	35%	-5%	?	?	?
CSc1ccccc1C(=O)NCCOc1cccc(C)c1	3%	71%	45µM*	-15%	-3%
C=CCN(c1ccccc1)S(=O)(=O)c1cccc(C(=O)Nc2ccc(N3CCOCC3)cc2)c1	-10%	-15%	9%[0.501 µM]	?	?
C=CCC[C@H](CCCCC)OC(=O)/C=C/[C@@H](O)[C@H](O)C[C@@H](O)CC=C	-18%	·	·	·	·
SMILES	GLS inhibitor	HP1b chromo inh	G9a block	BAZ2B inh	JMJD2A Tudor
CC1CCN(S(=O)(=O)c2ccc3c(c2)CCN3C(=O)Nc2ccc(Br)cc2F)CC1	-10%	37%	14%[59 µM]	-13%	-14%
COc1ccccc1OCCCCNCCO	-3%	31%	1%[12.7 µM]	1%	-17%
Cc1cc2ncc(S(C)(=O)=O)c(N)n2n1	3%	4%	2%	-7%	13µM*
CC1=NN(c2ccccc2)C(=O)/C1=C/c1cccs1	-1%	?	32µM*	16µM*	40µM*
COCC(=O)Nc1ccc(S(=O)(=O)NCC2CCCO2)cc1 (configuration not stated)	2%	12%	25%	1%	0%
CCNC(=O)CC1C(=O)N(c2cccc(OC)c2)C(=O)N1Cc1ccc(OC)c(OC)c1 (configuration not stated)	-1%	17%	8%[59 µM]	2%	-11%
COC(=O)c1sccc1N/C=C(\C#N)S(=O)(=O)C(C)(C)C	-8%	-1%	-2%	-5%	79µM*
CCOc1ccccc1N1CC(C(=O)Nc2c(C)n(C)n(-c3ccccc3)c2=O)CC1=O (configuration not stated)	-4%	18%	8%	-36%	-10%
COc1ccc(Cl)cc1NC(=O)C(C)N1CCN(C/C=C/c2ccccc2)CC1 (configuration not stated)	10%	13µM*	?	50µM*	3.5µM*
COC1OCC(O)C(NC(=O)N(C)N=O)C1O (configuration not stated)	11%	·	·	·	·
Cc1ccc(NC(=O)CS(=O)(=O)c2cn(CC(=O)N3CCOCC3)c3ccccc23)cc1	5%	29%	-45%	·	-1%
CCC(C)N=C1Sc2nc3ccc(C)cc3cc2CN1CCOC (configuration not stated)	-8%	-10%	5µM*	-19%	45µM*
O=C(c1ccccc1)N1CCN(c2ccc(NCc3ccc4c(c3)OCO4)cc2)CC1	84%	45µM*	5µM*	35µM*	50µM*
COc1ccc(C(=O)Nc2ccc(NC(=O)c3cccc(F)c3)cn2)cc1	-2%	98%	45µM*	?	?
CCOC(=O)CN1C(=O)S/C(=C/c2ccc3c(c2)n(C)c(=O)n3C)C1=O	1%	7%	5%[59 µM]	-3%	-31%

Assay outcomes from PubChem BioAssay.
